Screening data: PubChem, National Center for Advancing Translational Sciences (NCATS)
Rab9 promoter act = qHTS Assay for Rab9 Promoter Activators. Huh7 Rab9 promoter-luciferase reporter, luminescence, 24 h. Potency, µM (top dose mostly 9.22 µM), actives largely listed as activators. actives 2.8% (n = 320,000); also: nearly all actives have a fitted effect of over 60% in size
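Cell-based reporter: Huh7 stable for Rab9 promoter-driven luciferase, plated in reduced-serum medium with 10% FBS at 1500 cells/well, compound-treated 24 h at 37 °C, luminescence read after 10 min reagent.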
SMN2 splice enh = qHTS Assay for Enhancers of SMN2 Splice Variant Expression; AID 1458, 2008; actives 2.8% (n = 210,000); HEK293 SMN2-luciferase splicing reporter, luminescence, 30-36 h; Potency, µM (highest dose often 46.1 µM), usual class: activators; also: nearly all actives have a fitted effect of over 55% in size
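qHTS luciferase splicing reporter: luminescence rises when SMN2 exon 7 is included in transfected HEK293 cells. Compound exposure lasted 30-36 h at 37C, with 4.5 mM final sodium butyrate as control, followed by a ONE-Glo read.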
FLuc modulator = qHTS profiling assay for firefly luciferase inhibitor/activator using purifed enzyme and Km concentrations of substrates (counterscreen for miR-21 project); Luciferin 4-monooxygenase (Photinus pyralis), P08659; purified FLuc, Km substrates, luminescence inhibition; Potency, µM (top dose mostly 57.5 µM), most hits filed as inhibitors; actives 6.9% (n = 360,000); AID 588342, 2011; also: nearly all actives have a fitted effect of over 55% in size
Target sequence (P08659 whole entry, looked up): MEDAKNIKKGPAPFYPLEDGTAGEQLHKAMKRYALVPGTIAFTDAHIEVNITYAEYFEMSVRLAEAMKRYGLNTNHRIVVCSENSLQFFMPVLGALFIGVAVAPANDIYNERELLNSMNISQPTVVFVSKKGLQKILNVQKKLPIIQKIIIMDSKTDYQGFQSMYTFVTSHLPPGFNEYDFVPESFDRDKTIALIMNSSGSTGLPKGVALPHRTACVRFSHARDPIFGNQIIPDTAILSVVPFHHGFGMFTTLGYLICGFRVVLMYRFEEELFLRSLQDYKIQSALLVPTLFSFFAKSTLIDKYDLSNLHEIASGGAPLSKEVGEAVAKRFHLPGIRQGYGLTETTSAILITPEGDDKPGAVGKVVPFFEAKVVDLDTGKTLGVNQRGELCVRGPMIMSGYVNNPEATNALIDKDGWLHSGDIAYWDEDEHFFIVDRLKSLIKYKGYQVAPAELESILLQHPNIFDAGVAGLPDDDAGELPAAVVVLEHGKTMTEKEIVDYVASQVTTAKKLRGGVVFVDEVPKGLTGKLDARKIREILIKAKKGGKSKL
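Purified P. pyralis luciferase, 10 nM final, with Km-level 10 uM D-luciferin and 10 uM ATP in 50 mM Tris acetate pH 7.5, 10 mM Mg acetate, 0.01% Tween-20, 0.05% BSA; 6-point qHTS titration about 60 µM downward; luminescence read.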
ELG1 genotox = qHTS screen for small molecules that induce genotoxicity in human embryonic kidney (HEK293T) cells expressing luciferase-tagged ELG1 | Potency, µM (highest dose often 46 µM), hits mostly activators | actives 1.3% (n = 330,000) | HEK293T ELG1-luciferase reporter, luminescence, 16 h; also: nearly all actives have a fitted effect of over 60% in size
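Reporter readout depends on ELG1 protein level, which increases with genetic stress. After 16 hr compound exposure at 37 °C, luciferase activity was quantified using ONE-Glo.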
NPC1 promoter act = qHTS Assay for NPC1 Promoter Activators; Huh7 NPC1 promoter luciferase reporter, 24 h; Potency, µM (highest dose often 9.22 µM), hits mostly activators; actives 2.4% (n = 320,000); AID 485313, 2010; also: nearly all actives have a fitted effect of over 60% in size
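Luminescence from an NPC1 promoter-driven luciferase reporter in stably transfected Huh7 cells was measured after 24 h compound treatment at 37 °C, followed by 10 min ambient incubation with luciferase detection reagent.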
uPA surface inh = qHTS for Inhibitors of Cell Surface uPA Generation. cell surface uPA generation assay, qHTS. AID 540303, 2011. actives 0.31% (n = 330,000). Potency, µM (highest dose often 38.3 µM), hits mostly inhibitors; active = well fitted inhibition curve with a large enough effect; inconclusive = small, poorly fitted or top-dose-only effect; inactive = no such curve, though single readings can be large or run the other way; tested in mouse RAW 264.7 cells; also: nearly all actives have a fitted effect of over 55% in size
Each line names hits and unclear results; the compound was inactive in the other large screens. A selection: hits, their analogues and other compounds. The true share with any hit is near 7.3%. Unless noted, calls follow the shape of the dose curve; as a rule, active = well fitted curve in the direction sought with a large enough effect; inconclusive = small, poorly fitted or top-dose-only effect, or another doubt; inactive = no such curve, though single readings can be large; an effect the other way counts as inactive or inconclusive.

CCn1c(CCCOc2ccc(Cl)cc2Cl)nnc1SCC(=O)Nc1cc(F)ccc1C	FLuc modulator 17µM
O=C(OCc1nnc(-c2ccc(Cl)cc2)o1)C12CC3CC(CC(O)(C3)C1)C2	Rab9 promoter act 2.2µM, FLuc modulator 5.4µM, ELG1 genotox inconclusive, NPC1 promoter act 2.8µM
O=C(Nc1ccc(S(=O)(=O)Nc2cnc3ccccc3n2)cc1)c1ccc(Br)o1	FLuc modulator 17µM (no result: uPA surface inh)
Cc1ccc(Cn2ccnc2SCC(=O)NCc2ccccc2)cc1	none (no result: Rab9 promoter act, SMN2 splice enh, ELG1 genotox, NPC1 promoter act, uPA surface inh)
CC(=O)Nc1ccc(C(=O)Nc2ccc3c(c2)OCCO3)cc1	FLuc modulator 15.1µM, ELG1 genotox inconclusive (no result: SMN2 splice enh)
Cc1oncc1C(=O)Nc1ccc(C(F)(F)F)cc1	Rab9 promoter act 1.4µM, SMN2 splice enh 11µM, FLuc modulator inconclusive, ELG1 genotox inconclusive, NPC1 promoter act inconclusive, uPA surface inh inconclusive
CNC(=O)C1CCC(Cn2c(=O)[nH]c3ccsc3c2=O)CC1 (stereo not drawn)	none (no result: Rab9 promoter act, SMN2 splice enh, ELG1 genotox, NPC1 promoter act, uPA surface inh)
COc1ccc(Cl)cc1NC(=O)CN(C)S(=O)(=O)c1ccc2c(c1)CCCN2C(C)=O	none (no result: Rab9 promoter act, SMN2 splice enh, ELG1 genotox, NPC1 promoter act, uPA surface inh)
Cc1c(C(=O)NCc2ccc(F)cc2)sc2nc(-c3ccccc3)cn12	none (no result: Rab9 promoter act, SMN2 splice enh, ELG1 genotox, NPC1 promoter act, uPA surface inh)
Cc1nc2cc(-c3cccc(F)c3)nn2c(C)c1CCC(=O)N1CCN(c2ccccn2)CC1	none (no result: SMN2 splice enh)
Cn1c(C(=O)NCC2CCCO2)cc2oc3ccccc3c21 (stereo not drawn)	Rab9 promoter act 1.6µM, FLuc modulator 13µM, ELG1 genotox inconclusive, NPC1 promoter act 2.8µM
c1ccc(Nc2nc(-c3ccccc3)ns2)cc1	Rab9 promoter act 1.3µM, FLuc modulator 2.1µM, ELG1 genotox 1.8µM, NPC1 promoter act 1.8µM (no result: SMN2 splice enh)
COc1ccccc1OCC(=O)Nc1cccc(-c2nnc(-c3ccco3)o2)c1	SMN2 splice enh 18µM, FLuc modulator 12µM
Cc1ccsc1CN(C(=O)COc1cccc(C)c1C)C1CCS(=O)(=O)C1 (stereo not drawn)	none (no result: Rab9 promoter act, ELG1 genotox, NPC1 promoter act, uPA surface inh)
O=C(O)c1cccc(NN=C2c3ccccc3-c3ccccc32)c1	FLuc modulator 27µM
Clc1ccc(-c2nn3c(-c4ccccc4)nnc3s2)cc1	none (no result: uPA surface inh)
CC(C)(C)NC(=O)c1ccccc1-c1nc2ccccc2s1	none (no result: SMN2 splice enh)
CC(=O)N1CCN(c2nc3ccc(Br)cc3s2)CC1	Rab9 promoter act inconclusive, FLuc modulator 15µM, ELG1 genotox inconclusive, NPC1 promoter act 3.2µM (no result: SMN2 splice enh)
Cc1ccc(C)c(CN2C(=O)c3ccccc3S(=O)(=O)c3ccc(C(=O)N4CCN(Cc5ccccc5)CC4)cc32)c1	none (no result: Rab9 promoter act, ELG1 genotox, NPC1 promoter act, uPA surface inh)
COc1ccc(-c2cn3nc(N4CCCC(C(=O)NCc5ccccc5OC)C4)sc3n2)cc1 (stereo not drawn)	FLuc modulator 16.9µM (no result: Rab9 promoter act, SMN2 splice enh, ELG1 genotox, NPC1 promoter act, uPA surface inh)
O=C(CSc1nnc2ccccn12)N1CCc2ccccc2C1	FLuc modulator inconclusive, ELG1 genotox inconclusive, NPC1 promoter act inconclusive
COc1ccc(-c2cn3nc(N4CCCC(C(=O)NCc5ccccc5Cl)C4)sc3n2)cc1 (stereo not drawn)	FLuc modulator 9.53µM (no result: Rab9 promoter act, SMN2 splice enh, ELG1 genotox, NPC1 promoter act, uPA surface inh)
CS(=O)(=O)Nc1cccc(C2=NN(S(=O)(=O)c3ccccc3)C(c3ccco3)C2)c1 (stereo not drawn)	none
O=C(NC1CCS(=O)(=O)C1)c1ccc(S(=O)(=O)N2CCCCC2)cc1 (stereo not drawn)	none (no result: SMN2 splice enh)
Cc1occc1C(=O)N/N=C/C(Br)=C/c1ccccc1	Rab9 promoter act 0.89µM, SMN2 splice enh 8.9µM, FLuc modulator 2.7µM, ELG1 genotox inconclusive, NPC1 promoter act 1.8µM
COCCn1c(=S)[nH]c2sc3c(c2c1=O)CCCC3	none (no result: SMN2 splice enh)
CC(Oc1ccccc1)C(=O)Nc1nc2ccc(S(N)(=O)=O)cc2s1 (stereo not drawn)	none (no result: Rab9 promoter act, SMN2 splice enh, ELG1 genotox, NPC1 promoter act, uPA surface inh)
COc1nc(C)ccc1-c1noc(-c2ccco2)n1	Rab9 promoter act 1.3µM, SMN2 splice enh 5.6µM, FLuc modulator 3.8µM, ELG1 genotox inconclusive, NPC1 promoter act 1.4µM
